Assay outcomes from PubChem.
Sampled rows, rich in hits. Any-hit rate of the full collection: about 21%.
Pf growth 48h: Primary qHTS for delayed death inhibitors of the malarial parasite plastid, 48 hour incubation; Potency, µM (series often up to 28.7 µM), for the others: at the highest dose activity change, negative = inhibition, actives largely listed as inhibitors; P. falciparum luciferase growth in erythrocytes, 48 h; 310,000 compounds, 5.9% hits; also: potency is read from the fitted curve at half-maximal effect; % is scaled to controls: 0 for no effect and ±100 for the full control effect
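Cell-based growth assay: transgenic P. falciparum expressing firefly luciferase, cultured in red cells within RPMI 1640 containing 0.5% w/v Albumax, 24 mM bicarbonate and gentamycin. A drop in luciferase activity indicates inhibition.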
Pf growth 96h: Primary qHTS for delayed death inhibitors of the malarial parasite plastid, 96 hour incubation. P. falciparum luciferase reporter growth, 96 h. Potency, µM (highest dose often 28.7 µM), for inactives: top-dose activity change, negative = inhibition, most hits filed as inhibitors. 320,000 compounds, 6.9% hits. AID 504834, 2011; also: potency is read from the fitted curve at half-maximal effect; % is scaled to controls: 0 for no effect and ±100 for the full control effect
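Erythrocytes infected with luciferase-expressing P. falciparum were dispensed at 2% hematocrit and 0.05% parasitemia (final), then incubated with compounds 96 hours at 37 C in 5% CO2. Luminescence after detection reagent addition reported growth.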
Cycloheximide cs: Cycloheximide Counterscreen for Small Molecule Inhibitors of Shiga Toxin; max response, %; cell reporter, cycloheximide protein synthesis inhibition counterscreen; 300,000 compounds, 12% hits; AID 2314, 2010; in the data active = max response mostly above about 13%, no sharp cut-off; inactive = mostly below about 14%; also: read at 38.3 µM for the half of the compounds with a filed dose; 0% is about no effect
NS1 inh: qHTS Assay for Inhibitors of Influenza NS1 Protein Function | 270,000 compounds, 0.4% hits | AID 2326, 2010 | Potency, µM (titrated, usually from 46.1 µM), for the others: top-dose activity, positive = more growth; calls by dose curve; also: potency is read from the fitted curve at half-maximal effect; actives are rising curves; nearly all actives have a fitted effect of over 50% in size
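A cell-based growth assay was used: compounds that relieve NS1-induced slow growth of budding yeast raise OD600. Assay medium was yeast nitrogen base with ammonium sulphate and -URA supplement, pH 6.0, with 2% galactose.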
Shiga toxin inh: A qHTS for Small Molecule Inhibitors of Shiga Toxin; Vero cells, Shiga toxin protein synthesis inhibition reporter; inhibition, % at 38.7 µM; 290,000 compounds, 9.2% hits; AID 2315, 2010; in the data active = inhibition mostly above about 28%, no sharp cut-off; inactive = mostly below about 43%; also: 0% is about no effect
Giardia FBPA inh: qHTS Assay for Inhibitors of Fructose-1,6-bisphosphate Aldolase from Giardia Lamblia; A8B2U2; purified Giardia FBPA; Potency, µM (doses to about 59.6 µM), without a hit: at the highest dose activity, negative = inhibition, most hits filed as inhibitors; 290,000 compounds, 0.71% hits; AID 2451, 2010; also: potency is read from the fitted curve at half-maximal effect; % is scaled to controls: 0 for no effect and ±100 for the full control effect; nearly all actives have a fitted effect of over 55% in size
Target sequence (A8B2U2 whole entry, looked up): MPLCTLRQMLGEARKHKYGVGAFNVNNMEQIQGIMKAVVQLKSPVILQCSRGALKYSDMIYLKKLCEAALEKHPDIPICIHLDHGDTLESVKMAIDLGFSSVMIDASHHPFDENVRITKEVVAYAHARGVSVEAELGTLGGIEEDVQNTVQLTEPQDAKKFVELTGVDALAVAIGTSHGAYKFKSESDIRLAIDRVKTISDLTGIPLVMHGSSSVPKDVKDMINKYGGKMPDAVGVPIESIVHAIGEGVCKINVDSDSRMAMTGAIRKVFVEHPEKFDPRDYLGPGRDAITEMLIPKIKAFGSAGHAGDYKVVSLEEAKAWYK
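40 nM FBPA preincubated 10 min at RT with compound (up to 57.5 uM final), then substrate plus GAPDH/TPI/NAD/arsenate coupling and diaphorase/resazurin added. Fluorescence read after 20 min at RT, 525/598 nm.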
Numbers without * were called inactive; i = inactive; ? = inconclusive; nt = no result shown; ! = not confirmed by another sample; [ ] = remark or other dose. Unless noted, calls follow the shape of the dose curve; as a rule, active = well fitted curve in the direction sought with a large enough effect; inconclusive = small, poorly fitted or top-dose-only effect, or another doubt; inactive = no such curve, though single readings can be large; an effect the other way counts as inactive or inconclusive.

SMILES	Pf growth 48h	Pf growth 96h	Cycloheximide cs	NS1 inh	Shiga toxin inh	Giardia FBPA inh
O=Cc1sc(Nc2ccccc2)nc1Cl	0%	3%	18*	-30%	25	4%
O=C(Cc1cn2ccsc2n1)OCc1ccccc1	20%	nt	27*	-69%	62*	-8%
CC(C)(C)OC(=O)N[C@@H](Cc1ccccc1)C(=O)N1CCC(C(=O)NCC(=O)O)CC1	18%	21%	-2	4%	-1	5%
CCCCC[C@H](O)/C=C/C=C\C/C=C\C=C\[C@@H](O)CCCC(=O)O	nt	nt	nt	nt	nt	5%
Cc1cc(O)c(C(=O)Nc2cccc(Cl)c2)c(=O)n1C	-4%	?	33	-2%	47*	nt
COC(=O)Nc1nnc(-c2ccccc2Cl)s1	nt	108%	26*	-80%	65*	-2%
Cc1nn(C)c(C)c1/C=C/C(=O)c1ccccc1	nt	-17%	27*	-49%	36*	-6%
c1ccc(CSCc2cn3ccsc3n2)cc1	64%	nt	39*	-45%	12*	-7%
Cc1csc(NC(=O)c2ccc(S(=O)(=O)N3CCN(C)CC3)cc2)n1	22%	?	32*	6%	58*	-12%
COc1ccc(NC(=O)C2CCCC2)cc1S(=O)(=O)N1CCOCC1	-8%	-16%	nt	nt	nt	nt
CC(=O)c1ccc(OCCNS(=O)(=O)c2ccc(-n3cnnn3)cc2)cc1	-27%	-28%	-4	6%	-4	-3%
CCCCN(C)CCNC(=O)CCNC(=O)Cn1ccc2ccccc2c1=O	5%	8%	-3	-1%	-3	6%
CCOC(=O)C(=O)N=Nc1c(O)[nH]c2ccccc12	3%	27%	-4	9%	-10	1%
N/C(=N\OC(=O)c1ccccc1[N+](=O)[O-])c1cccnc1	71%	57%	35*	7%	55*	2%
COC(=O)c1c(C)oc2ccc(N(C(=O)c3ccncc3)S(=O)(=O)c3ccc(C)cc3)cc12	7%	nt	-2	9%	25	-10%
O=C(N/N=C/c1ccc(OC(F)F)cc1OC(F)F)c1cccc(S(=O)(=O)N2CCOCC2)c1	-21%	-4%	7	nt	-6	3%
O=C(NC1CC1)C1=C[C@@H](c2ccc(Br)cc2)C[C@@H](OCc2ccc(CO)cc2)O1	35%	39%	-4	-12%	-2	1%
CNc1cc(C)c(C#N)c2nc3ccccc3n12	7%	?	-1	14%	7	-2%
Cc1ccc(NC2=Nc3ccccc3N3C2=Nc2c(c(C)nn2-c2ccccc2)C3c2ccc(O)c(O)c2)cc1 (stereo not given)	?	?	-2	?	-8	-10%
CCOc1ccc2c(c1)sc(=NC(=O)C1CC1)n2C	?	?	39*	-30%	62*	4%
CC(=O)NCCc1nc2cc(NC(=O)c3cccc([N+](=O)[O-])c3)ccc2n1C	136%	161%	20	-1%	23	2%
CC(C)CNC(=O)CN(c1ccccc1)S(=O)(=O)c1ccccc1[N+](=O)[O-]	?	5.9µM*	-6	6%	1	2%
CNC(=O)c1[nH]cnc1C(=O)Nc1ccc(Cl)cc1	6%	31%	28*	2%	40	-29%
C/C(=N\NC(=O)c1c(Cl)c(C)nn1C)c1cccc(NC(=O)COc2ccc(Cl)cc2)c1	nt	?	9	-7%	14	0%
O=C(Nc1nc2c(F)cc(F)cc2s1)C1CC(=O)N(Cc2ccco2)C1 (stereo not given)	1%	5%	24*	-1%	47	-22%
SMILES	Pf growth 48h	Pf growth 96h	Cycloheximide cs	NS1 inh	Shiga toxin inh	Giardia FBPA inh
O=C(Nc1nnc(SCc2cccc3ccccc23)s1)C1COc2ccccc2O1 (stereo not given)	11%	-5%	-1	16%	1	?
CCN1CCN(CCC(=O)Nc2cc(C)ccc2C)CC1	52%	?	-1	5%	-6	3%
COc1ccc(Nc2c(-c3ccc(C)cc3)nc3cnccn23)cc1	0%	-3%	6	nt	10	-5%
CC(=O)Nc1ccc(OCc2nnc(-c3ccc(Cl)cc3)o2)cc1	0%	12%	20*	-7%	58	5%
CSc1ccc(C2C(C#N)=C(N)N(c3ccccc3)C3=C2C(=O)CCC3)cc1 (stereo not given)	13µM*	0%	17	-22%	-6	?
COc1ccc2[nH]c(-c3cccc(F)c3)cc(=O)c2c1	?	5.2µM*	27*!	-10%	52*	-8%[89.2 µM]
Cc1onc(-c2c(F)cccc2Cl)c1C(=O)OCC(=O)NC(c1ccccc1)c1ccccc1	12µM*	nt	8	0%	-8	-3%
Cc1cc(NC(=O)c2cccc(Oc3ccccc3)c2)n[nH]1	i	350%	29*	1%	91*	-5%
COc1ccc2c(c1)c1nc3ccccc3nc1n2Cc1ccc(OC(C)C)c(OC)c1	12µM*	?	-4	1%	-7	3%
CCOc1ccccc1NC(=O)c1cccc(N2C(=O)CCC2=O)c1	0%	2%	-2	5%	-5	-5%
CCOC(=O)c1oc2ccc(CNC(C)(C)C)c(Cl)c2c1C	-1%	?	16*	7%	27*	0%
CCOC(=O)C1CCN(C(=S)Nc2cc(OC)c(OC)cc2C(=O)OC)CC1	-16%	nt	-3	-7%	13	-5%
Cc1ccc(CNCC(=O)Nc2ccc(C)cc2Br)cc1	17%	23%	17	nt	-11	-3%
CC(/C=C/c1ccccc1)=N/NC(=O)C(O)c1ccccc1 (stereo not given)	31%	-18%	10	-6%	45*	0%
CCOC(=O)C(C)Sc1nc(-c2cccs2)ccc1C#N (stereo not given)	-15%	20%	25*	-9%	104	-27%
CN(CCNC(=O)C1CCC(=O)N(Cc2cccc(F)c2)C1)CCc1ccccc1 (stereo not given)	-13%	?	10	13%	-2	nt
COc1cc(C2=NOC(C(=O)Nc3ccc4c(c3)OCO4)C2)cc(OC)c1OC (stereo not given)	2.9µM*	13%	18*	-12%	25	-3%
CCc1ccc2nc(NC(=O)Cn3cnc4ccccc4c3=O)sc2c1	62%	42%	29*	6%	53*	0%
COc1ccc(/C=N/n2c(C)nc3c([nH]c4ccccc43)c2=O)cc1CN1CCCC(C)(C)C1	12µM*	5.2µM*	-1	-2%	21	2%
N#CCCn1c(=O)c(CCc2ccccc2)nc2cnc(Oc3cccc(Cl)c3)nc21	nt	nt	nt	nt	nt	-4%
COc1ccc2nc(SCC(=O)Nc3cc(C)on3)c(C#N)cc2c1	48%	1%	-3	7%	-3	nt
COc1ccc(S(=O)(=O)N(CC(=O)NC2CCCCC2)c2ccc(F)cc2)cc1	33%	7.4µM*	-1	-9%	9	nt
CC(C)C(C)NC(=O)CSc1nc2scc(-c3ccco3)c2c(=O)n1-c1ccccc1 (stereo not given)	12µM*	nt	-4	6%	11	-14%
